Nrf2 activator – qHTS of Nrf2 Activators; 0.31% of 410,000 active; AREc32 ARE-luciferase reporter (MCF7-derived line), luminescence, 24 h; Potency, µM (series often up to 46.1 µM), without a hit: top-dose activation, actives largely listed as activators; further: potency means the concentration at half of the fitted maximal effect; % of control where 0% means no effect; nearly all actives have a fitted effect of over 65% in size
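Luminescent ARE reporter assay in AREc32_Fluc cells: overnight plating at 37 deg C, 24 hr compound incubation, Steady-Glo added, 30 min RT before reading.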
p53 reactivator – qHTS assay for re-activators of p53 using a Luc reporter; H1299 p53-A138V BP100-luciferase reporter, luminescence, 24 h; Potency, µM (top dose mostly 92.2 µM), for the others: at the top dose activity change, positive = activation, actives largely listed as activators; 0.063% of 320,000 active; AID 504706, 2011; further: potency means the concentration at half of the fitted maximal effect; % of control where 0% means no effect; nearly all actives have a fitted effect of over 45% in size
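H1299 (p53-null), stable ts p53-A138V + BP100-Luc; 1000 cells/well, Opti-MEM/10% FBS; cpd 4 pt, 1:5; 24 h, 37 deg C, 5% CO2; detection reagent 10 min RT; luminescence.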
miR-21 reporter – qHTS Assay for Modulators of miRNAs and/orActivators of miR-21. HeLa miR-21 FLuc reporter, luciferase, 48 h. Potency, µM (doses to about 38.3 µM), for the others: at the highest dose activity change, positive = activation, most hits filed as activators. 340,000 tested, under 10 active. AID 2288, 2010;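 further: % of control where 0% means no effect; miR-21 action dims this reporter so a rising signal means less miR-21 action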
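Using DMEM plus 10% FBS, HeLa miR-21-FLuc cells are incubated with test compounds (final up to about 40uM) for 48 hours; firefly luciferase signal is then imaged following reagent-mediated lysis.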
A549 tox – Nrf2 qHTS screen for inhibitors: counterscreen for cytotoxicity. Potency, µM (doses to about 46 µM), for inactives: top-dose activity change, negative = cytotoxicity, hits mostly inhibitors. A549 ARE-Fluc cells, CellTiter-Fluor viability, 18-24 h. 0.16% of 390,000 active; further: potency means the concentration at half of the fitted maximal effect; on the % scale 0 is the no-effect control and ±100 the full control effect
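A549 ARE_Fluc cells in 5% FBS OPTI-MEM were exposed to compounds in concentration-response for 18-24 h at 37 deg C. Viability was read by CellTiter-Fluor fluorescence (Ex 405/Em 525) after 30 min, before the luciferase read.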
ClpP mod – qHTS Assay for Activators of ClpP; 1.9% of 340,000 active; purified B. subtilis ClpP, FRET peptide cleavage, 20 min; Potency, µM (doses to about 57.5 µM), for the others: at the highest dose activity change, negative = active; AID 651965, 2013; ATP-dependent Clp protease proteolytic subunit (Bacillus subtilis (strain 168)), P80244; active means well fitted falling curve with a large enough effect; inconclusive means small, poorly fitted or top-dose-only effect; inactive means no such curve, though single readings can be large or run the other way; further: potency means the concentration at half of the fitted maximal effect; the source files actives as falling curves though it sought activators and does not explain the sign; nearly all actives have a fitted effect of over 65% in size
Target sequence (P80244 whole entry, looked up): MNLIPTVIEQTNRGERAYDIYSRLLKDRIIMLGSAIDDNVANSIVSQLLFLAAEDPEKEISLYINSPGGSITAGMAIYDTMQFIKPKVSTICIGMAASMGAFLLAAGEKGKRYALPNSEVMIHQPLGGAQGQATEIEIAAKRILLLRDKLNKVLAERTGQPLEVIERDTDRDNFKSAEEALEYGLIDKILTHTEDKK
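Buffer: 100 mM Tris/HCl pH8, 100 mM KCl, 0.05% low protease BSA, 2.5% glycerol, 0.01% Tween-20. ClpP 10 microg/mL final; 20 min RT; delta FRET normalized to ADEP and DMSO controls.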
Nrf2 inh – Nrf2 qHTS screen for inhibitors; Potency, µM (series often up to 46 µM), inactives show at the top dose activity change, negative = inhibition, usual class: inhibitors; 2.1% of 360,000 active; A549 ARE-Fluc reporter, luciferase luminescence, 18-24 h; further: potency means the concentration at half of the fitted maximal effect; on the % scale 0 is the no-effect control and ±100 the full control effect; nearly all actives have a fitted effect of over 60% in size
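Concentration-response testing used A549 ARE_Fluc cells at 5000 cells/well. Following an 18-24 h compound incubation, viability was read by fluorescence (Ex 405/Em 525) and luciferase output by luminescence.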
* hit, by the source's call; u = inconclusive; x = no result shown; [ ] = dose if it differs, or a comment. The list is not random: actives were taken first. Their share in the collection is about 3.7%. Unless noted, the call rests on the fitted dose curve; in most records, active means well fitted curve in the direction sought with a large enough effect; inconclusive means small, poorly fitted or top-dose-only effect, or another doubt; inactive means no such curve, though single readings can be large; an effect the other way counts as inactive or inconclusive.

SMILES | Nrf2 activator | p53 reactivator | miR-21 reporter | A549 tox | ClpP mod | Nrf2 inh
Cc1ccc2c(c1)-c1c(cnc3cc(-c4ccc(F)cc4)nn13)CO2 | 3% | x | -2% | 2% | -1% | 20%
c1ccc(Oc2ncnc3oc(-c4ccccc4)cc23)cc1 | 2% | -3% | -4% | -2% | -2% | x
CCC(C)N1C(=O)S/C(=C/c2ccc3c(c2)n(C)c(=O)n3C)C1=O (stereo not given) | 3% | -1% | -4% | -11% | x | u
O=C1C(=O)N(C2CCN(C(=O)c3ccc(Cl)cc3)CC2)CCN1Cc1ccc(F)cc1 | 0% | x | -2% | 18% | 2% | 1%
CCc1cccc(C)c1NC(=O)CSc1nnc(CCCOc2ccc(Cl)cc2Cl)n1C | 4% | 7% | 16% | -14% | 1% | 16µM*
CSc1nnc2n(C)c3c(c(=O)n12)C1(CCCC1)Cc1ccccc1-3 | 0% | -2% | -1% | 28% | 28µM* | 12%
COc1cccc(-n2c(-c3ccco3)nc3c(cnn3-c3ccc(Cl)cc3)c2=O)c1 | 1% | x | -6% | 2% | -30% | u
CC(C)CNc1nc(C#N)nc(Nc2ccccc2)n1 | x | x | x | -15% | x | u
COc1ccccc1NS(=O)(=O)c1ccc2oc(SC)nc2c1 | 4% | 1% | 4% | 1% | -7% | 21µM*
Cc1ccc(C(=O)/C=C/Nc2cccc(O)c2)cc1 | 2% | u | 4% | -17% | -3% | u
CCCN1CNc2c(c(=O)[nH]c(=S)n2CCc2cccc(Cl)c2Cl)C1 | x | x | x | 3% | -4% | -21%
Cc1ccc(-n2nnnc2-c2cnc3ccc(Cl)cc3c2-c2ccccc2)cc1 | -1% | -2% | 0% | -26% | -6% | u
CCc1ccc2[nH]c(=O)c(CN(CCO)C(=O)NCc3ccccc3)cc2c1 | 5% | -1% | 6% | -3% | -16% | -3%
CCCNC(=O)CSc1nc(-c2ccc(OC)cc2)cc(C(F)(F)F)n1 | 0% | x | -1% | 1% | 3.2µM* | x
COc1ccc(-c2cc(-c3cccs3)nc(OC)c2C#N)cc1OC | 21% | 6% | -6% | 0% | 32µM* | -24%
CN(CCc1ccccc1)C(=O)c1ccc(NC(=O)Cc2ccc(NC(=O)C3CCN(C(=O)CCc4ccccc4)CC3)cc2)cc1 | 1% | x | x | -6% | 1% | 9.2µM*
COc1ccc2cc(C(c3nnnn3CC3CCCO3)N3CCOCC3)c(=O)[nH]c2c1 (stereo not given) | 0% | -4% | -4% | 0% | 25µM* | 10%
CC(=O)c1ccc(OCC(O)CN(C)CCOc2ccc(Br)cc2)cc1 (stereo not given) | 5% | -4% | 23% | -1% | x | 18µM*
Cc1cccc(Oc2nc(-c3ccccc3)cc(C)c2S(C)(=O)=O)c1C | 0% | 7% | 12% | 3% | u | x
O=C(C1CCCN(S(=O)(=O)c2ccc(Br)s2)C1)N1CCN(c2ccccc2F)CC1 (stereo not given) | 0% | x | -2% | 0% | 1% | 2%
CC(C)(C)C(=O)Nc1nnc(SCC(=O)Nc2nccs2)s1 | -1% | 5% | -3% | 2% | 20µM* | 0%
CCOc1ccccc1NC(=O)c1cc2c(Cl)nc3ccccc3c2s1 | 0% | x | -1% | -2% | -1% | 1%
COc1cc(C(=S)N2CCC(C)CC2)ccc1O | 0% | 0% | -2% | x | 0% | 18µM*
COC(=O)c1sc2cnccc2c1N | 0% | -2% | 7% | 1% | 14µM* | u

Bioassay records: PubChem BioAssay, National Center for Advancing Translational Sciences (NCATS)
